{"source": "PubChem BioAssay AID504850", "about": "(National Center for Advancing Translational Sciences (NCATS), 2011)", "note": "In all, about 2,300 compounds went through this assay and about 1,200 (52%) were called active. About 34% were inconclusive and are not listed. The call rests on the fitted dose curve; in most records, active means well fitted inhibition curve with a large enough effect; inconclusive means small, poorly fitted or top-dose-only effect, or effect the other way; inactive means no such curve, though single readings can be large or run the other way. The set was probably picked from earlier hits. The list shows a part of the results. On the % scale 0 is the no-effect control and ±100 the full control effect; potency means the concentration at half of the fitted maximal effect.", "data": [{"experiment": "Confirmation screen for delayed death inhibitors of the malarial parasite plastid, 48 hour incubation; further: nearly all actives have a fitted effect of over 65% in size", "details": "P. falciparum-infected erythrocytes, luciferase growth; series mostly up to 28.7 µM; activity change, negative = inhibition: at the top concentration", "in_short": "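Single-generation (48 h, 37 C) exposure of integrated firefly luciferase-reporter P. falciparum in red cells, 0.1% parasitemia at 2% hematocrit, Albumax-supplemented RPMI. Falling luciferase signal marks parasite growth inhibition.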", "values": [{"smiles": "CN(C)c1cc[n+](Cc2c(Cl)cccc2Cl)cc1", "Potency": "2.24 µM (active)"}, {"smiles": "O=C1/C(=C/c2ccccc2F)SC(=S)N1CC(=O)N1CCCCC1c1cccnc1", "note": "(stereo not drawn)", "Potency": "14.1 µM (active)"}, {"smiles": "CCc1ccc(NC(=O)CSc2nc3n[nH]c(C)c3c(=N)n2-c2cccc(OC)c2)cc1", "Potency": "5.62 µM (active)"}, {"smiles": "COc1cc(C(=O)Nc2ccc(Nc3ccccc3)cc2)cc(OC)c1OC", "Potency": "11.2 µM (active)"}, {"smiles": "NC(=S)Nn1c(-c2ccccc2)nc2ccccc2c1=O", "activity change, negative = inhibition": "0.99% (inactive)"}, {"smiles": "CC(SC#N)C(=O)C12CC3CC(CC(C3)C1)C2", "note": "(stereo not drawn)", "Potency": "8.91 µM (active)"}, {"smiles": "O=C(COc1ccccc1)N1c2ccccc2Sc2ccccc21", "Potency": "14.1 µM (active)"}, {"smiles": "CCOC(=O)Nc1ccc2c(CNC(C)c3ccccc3OC)cc(=O)oc2c1", "note": "(stereo not drawn)", "Potency": "14.1 µM (active)"}, {"smiles": "Clc1cccc(OCCCCCN2CCOCC2)c1", "activity change, negative = inhibition": "-3.47% (inactive)"}, {"smiles": "C[C@@H]1c2cccc(O)c2C(O)=C2C(=O)[C@@]3(O)C(O)=C(C(N)=O)C(=O)[C@@H](N(C)C)[C@@H]3[C@@H](O)[C@@H]21", "Potency": "4.47 µM (active)"}, {"smiles": "CC(C)Oc1ccccc1-c1cc(C(=O)N/N=C/c2cccnc2)c2ccccc2n1", "Potency": "11.2 µM (active)"}, {"smiles": "COc1ccc(CN2CCN(C(=O)c3ccc(CNS(=O)(=O)c4ccc(C)cc4)cc3)CC2)c(OC)c1OC", "Potency": "12.6 µM (active)"}, {"smiles": "CCCN1C(=O)c2ccccc2NC1c1ccc(OC)cc1O", "note": "(stereo not drawn)", "Potency": "12.6 µM (active)"}, {"smiles": "O=C(/C=C/c1cccnc1)/C=C/c1cccnc1", "Potency": "4.47 µM (active)"}, {"smiles": "C=CCn1cccc(/C=C/C(=O)c2ccc(C(C)(C)C)cc2)c1=S", "Potency": "1.26 µM (active)"}, {"smiles": "O=C(CCc1ccccc1)NNC(=O)c1ccccn1", "Potency": "7.94 µM (active)"}, {"smiles": "CC(C)CCSc1nc(N)c(C#N)cc1C#N", "Potency": "6.31 µM (active)"}, {"smiles": "CC(Sc1nc2cc(Cl)ccc2s1)C(=O)Nc1cccc(S(=O)(=O)N2CCOCC2)c1", "note": "(stereo not drawn)", "Potency": "12.6 µM (active)"}, {"smiles": "Cc1cc2c(c(=O)n1Cc1ccco1)C(c1cccnc1)C(C#N)=C(N)O2", "note": "(stereo not drawn)", "activity change, negative = inhibition": "-11.5% (inactive)"}, {"smiles": "O=C(c1[nH]ncc1-c1cccc(Br)c1)C1CO1", "note": "(stereo not drawn)", "Potency": "12.6 µM (active)"}, {"smiles": "O=C(Nc1ccccc1F)c1ccc(CN2CCN(c3ccccc3)CC2)cc1", "activity change, negative = inhibition": "-34.1% (inactive)"}, {"smiles": "Cc1occc1C(=O)NC1CCCN(Cc2ccc(CC(C)C)cc2)C1", "note": "(stereo not drawn)", "Potency": "14.1 µM (active)"}, {"smiles": "C=C1C(=O)O[C@@H]2C[C@@H](C)[C@@H]3C=CC(=O)[C@@]3(C)[C@@H](OC(C)=O)[C@H]12", "Potency": "1.58 µM (active)"}, {"smiles": "COC(=O)CC1C(=O)NCCN1C(=S)Nc1ccc(F)cc1", "note": "(stereo not drawn)", "Potency": "14.1 µM (active)"}, {"smiles": "Cn1nnnc1Sc1ncnc2scc(-c3cccc(S(C)(=O)=O)c3)c12", "Potency": "12.6 µM (active)"}, {"smiles": "COc1ccc(C)cc1N(CC(=O)Nc1ccc(S(=O)(=O)N2CCCC2)cc1)S(C)(=O)=O", "Potency": "15.8 µM (active)"}, {"smiles": "O=c1c(Cl)cc(Cl)nn1-c1ccccc1", "Potency": "12.6 µM (active)"}, {"smiles": "CN(CCNC(=O)c1ccc(CS(=O)(=O)c2ccc(Br)cc2)o1)CCc1ccccc1", "Potency": "4.47 µM (active)"}, {"smiles": "O=C1c2cc([N+](=O)[O-])cc3cc([N+](=O)[O-])cc(c23)C(=O)N1c1ccccn1", "Potency": "14.1 µM (active)"}, {"smiles": "O=C(NNC(=O)c1ccc(Br)s1)c1ccc(F)c(S(=O)(=O)N2CCOCC2)c1", "activity change, negative = inhibition": "-20.8% (inactive)"}, {"smiles": "CC(=O)Nc1cccc(C(=O)/C=C/c2ccc(Br)cc2)c1", "Potency": "14.1 µM (active)"}, {"smiles": "CCC(C)[C@H](NC(=O)[C@H](Cc1ccccc1)n1c(=O)[nH]c2ccccc2c1=O)C(=O)NCC1CCC(C(=O)O)CC1", "note": "(stereo partly drawn)", "Potency": "12.6 µM (active)"}, {"smiles": "CCc1ccc(/C=C/c2c[nH]c3ccccc23)[n+](CC)c1", "Potency": "0.126 µM (active)"}, {"smiles": "Cc1sc(N/N=C/c2cccnc2)nc1-c1ccccc1", "Potency": "12.6 µM (active)"}, {"smiles": "CN1C[C@@H]2C[C@H]1CN2c1cc2c(cc1F)c(=O)c(C(=O)O)cn2C1CC1", "Potency": "3.55 µM (active)"}, {"smiles": "COc1ccc(S(=O)(=O)N2CCCN(S(=O)(=O)c3ccc(OC)c(C)c3)CC2)cc1C", "Potency": "14.1 µM (active)"}, {"smiles": "CN1c2ccccc2-c2nc3ccccc3n2C1c1cccs1", "note": "(stereo not drawn)", "Potency": "7.08 µM (active)"}, {"smiles": "CCC1S/C(=N/N=C/c2ccco2)N(Cc2ccccc2C)C1=O", "note": "(stereo not drawn)", "Potency": "11.2 µM (active)"}, {"smiles": "CSc1ccccc1NC(=O)CN1CCN(S(=O)(=O)c2ccccc2[N+](=O)[O-])CC1", "Potency": "14.1 µM (active)"}, {"smiles": "OC(c1ccccc1)(c1ccccc1)C1CCN(C(=S)NCCc2ccccc2)CC1", "Potency": "11.2 µM (active)"}, {"smiles": "COc1ccc(C(=O)NCCc2c[nH]c3ccccc23)cc1[N+](=O)[O-]", "activity change, negative = inhibition": "-4.64% (inactive)"}, {"smiles": "CSCCn1c(C(C)(C)C)cc(C(=O)O)c1C", "activity change, negative = inhibition": "18.3% (inactive)"}, {"smiles": "Cc1cccc(C)c1NC(=O)CCCSc1nnc(-c2ccc(F)cc2)n1-c1ccccc1", "Potency": "15.8 µM (active)"}]}]}
